{"source": "the supplement of paper PMC8728848", "binders": {"B1": {"name": "Gal 9 (Homo sapiens), O00182 (protein)", "chain": "MAFSGSQAPYLSPAVPFSGTIQGGLQDGLQITVNGTVLSSSGTRFAVNFQTGFSGNDIAFHFNPRFEDGGYVVCNTRQNGSWGPEERKTHMPFQKGMPFDLCFLVQSSDFKVMVNGILFVQYFHRVPFHRVDTISVNGSVQLSYISFQNPRTVPVQPAFSTVPFSQPVCFPPRPRGRRQKPPGVWPANPAPITQTVIHTVQSAPGQMFSTPAIPPMMYPHPAYPMPFITTILGGLYPSKSILLSGTVLPSAQRFHINLCSGNHIAFHLNPRFDENAVVRNTQIDNSWGSEERSLPRKMPFVRGQSFSVWILCEAHCLKVAVDGQHLFEYYHRLRNLPTINRLEVGGDIQLTHVQT"}}, "assay_in_all_cases": "glycan array binding signal (z-score within array); higher = stronger binding", "conditions_in_all_cases": "glycan notation: IUPAC condensed, linker removed", "key": {"[1]": {"target": "Fuc(a1-2)Gal(b1-3)GalNAc(a1-3)[Fuc(a1-2)]Gal(b1-4)Glc", "outline": "(§1)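 The Consortium for Functional Glycomics database supplied 3228 glycan arrays, of which those lacking an available protein sequence were dropped. The binding signal, a within-array Z-score, was averaged across arrays of the same protein sequence and across linkers. Negative scores can be read as non-binding.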"}, "[2]": {"target": "Fuc(a1-2)Gal(b1-3)GlcNAc(b1-3)GalNAc", "outline": "as §1"}, "[3]": {"target": "Fuc(a1-2)Gal(b1-4)GlcNAc(b1-2)Man(a1-3)[Fuc(a1-2)Gal(b1-4)GlcNAc(b1-2)Man(a1-6)]Man(b1-4)GlcNAc(b1-4)[Fuc(a1-6)]GlcNAc", "outline": "as §1"}, "[4]": {"target": "Fuc(a1-2)Gal(b1-4)GlcNAc6S", "outline": "as §1"}, "[5]": {"target": "Fuc(a1-2)[Gal(a1-3)]Gal(b1-3)GalNAc(b1-3)Gal(a1-4)Gal(b1-4)Glc", "outline": "as §1"}, "[6]": {"target": "Fuc(a1-2)[Gal(a1-3)]Gal(b1-3)GlcNAc(b1-6)GalNAc", "outline": "as §1"}, "[7]": {"target": "Fuc(a1-2)[Gal(a1-3)]Gal(b1-4)GlcNAc(b1-2)Man(a1-3)[Fuc(a1-2)[Gal(a1-3)]Gal(b1-4)GlcNAc(b1-2)Man(a1-6)]Man(b1-4)GlcNAc(b1-4)GlcNAc", "outline": "as §1"}, "[8]": {"target": "Fuc(a1-2)[Gal(a1-3)]Gal(b1-4)GlcNAc(b1-6)GalNAc", "outline": "as §1"}, "[9]": {"target": "Fuc(a1-2)[GalNAc(a1-3)]Gal(b1-3)GlcNAc", "outline": "as §1"}, "[10]": {"target": "Fuc(a1-2)[GalNAc(a1-3)]Gal(b1-4)GlcNAc(b1-2)Man(a1-3)[Fuc(a1-2)[GalNAc(a1-3)]Gal(b1-4)GlcNAc(b1-2)Man(a1-6)]Man(b1-4)GlcNAc(b1-4)GlcNAc", "outline": "as §1"}, "[11]": {"target": "Fuc(a1-2)[GalNAc(a1-3)]Gal(b1-4)[Fuc(a1-3)]GlcNAc(b1-3)GalNAc", "outline": "as §1"}, "Fuc(a1-3)GlcNAc": {"target": "Fuc(a1-3)GlcNAc", "outline": "as §1"}, "[12]": {"target": "Fuc(a1-3)[Gal(b1-4)]GlcNAc(b1-4)Gal(b1-4)[Fuc(a1-3)]GlcNAc", "outline": "as §1"}, "[13]": {"target": "Fuc(a1-3)[Gal(b1-4)]GlcNAc(b1-6)[Gal(b1-3)GlcNAc(b1-3)]Gal(b1-4)Glc", "outline": "as §1"}, "Gal(a1-4)Gal(b1-4)GlcNAc": {"target": "Gal(a1-4)Gal(b1-4)GlcNAc", "outline": "as §1"}, "[14]": {"target": "Gal(b1-3)Gal(b1-4)GlcNAc(b1-2)Man(a1-3)[Gal(b1-3)Gal(b1-4)GlcNAc(b1-2)Man(a1-6)]Man(b1-4)GlcNAc(b1-4)GlcNAc", "outline": "as §1"}, "[15]": {"target": "Gal(b1-3)GlcNAc(b1-3)Gal(b1-4)GlcNAc(b1-2)Man(a1-3)[Gal(b1-3)GlcNAc(b1-3)Gal(b1-4)GlcNAc(b1-2)Man(a1-6)]Man(b1-4)GlcNAc(b1-4)GlcNAc", "outline": "as §1"}, "[16]": {"target": "Gal(b1-3)[Fuc(a1-4)]GlcNAc(b1-6)GalNAc", "outline": "as §1"}, "[17]": {"target": "Gal(b1-3)[Neu5Ac(a2-6)]GalNAc", "outline": "as §1"}, "[18]": {"target": "Gal(b1-4)GlcNAc(b1-2)Man(a1-3)[Gal(b1-4)GlcNAc(b1-2)Man(a1-6)]Man(b1-4)GlcNAc(b1-4)GlcNAc", "outline": "as §1"}, "[19]": {"target": "Gal(b1-4)GlcNAc(b1-2)Man(a1-3)[Gal(b1-4)GlcNAc(b1-2)Man(a1-6)][Gal(b1-4)GlcNAc(b1-4)]Man(b1-4)GlcNAc(b1-4)[Fuc(a1-6)]GlcNAc", "outline": "as §1"}, "[20]": {"target": "Gal(b1-4)GlcNAc(b1-2)Man(a1-6)[Man(a1-3)]Man(b1-4)GlcNAc(b1-4)GlcNAc", "outline": "as §1"}, "[21]": {"target": "Gal(b1-4)GlcNAc(b1-2)[Gal(b1-4)GlcNAc(b1-4)]Man(a1-3)[Gal(b1-4)GlcNAc(b1-2)[Gal(b1-4)GlcNAc(b1-6)]Man(a1-6)]Man(b1-4)GlcNAc(b1-4)GlcNAc", "outline": "as §1"}, "[22]": {"target": "Gal(b1-4)GlcNAc(b1-2)[Gal(b1-4)GlcNAc(b1-6)]Man(a1-6)[GlcNAc(b1-4)][Gal(b1-4)GlcNAc(b1-2)Man(a1-3)]Man(b1-4)GlcNAc(b1-4)GlcNAc", "outline": "as §1"}, "[23]": {"target": "Gal(b1-4)GlcNAc(b1-3)Gal(b1-4)GlcNAc(b1-3)Gal(b1-4)GlcNAc(b1-3)Gal(b1-4)GlcNAc(b1-2)[Gal(b1-4)GlcNAc(b1-3)Gal(b1-4)GlcNAc(b1-3)Gal(b1-4)GlcNAc(b1-3)Gal(b1-4)GlcNAc(b1-6)]Man(a1-6)[Gal(b1-4)GlcNAc(b1-3)Gal(b1-4)GlcNAc(b1-3)Gal(b1-4)GlcNAc(b1-3)Gal(b1-4)GlcNAc(b1-2)Man(a1-3)]Man(b1-4)GlcNAc(b1-4)[Fuc(a1-6)]GlcNAc", "outline": "as §1"}, "[24]": {"target": "Gal(b1-4)GlcNAc(b1-3)Gal(b1-4)GlcNAc(b1-3)Gal(b1-4)GlcNAc(b1-3)Gal(b1-4)GlcNAc(b1-3)Gal(b1-4)GlcNAc(b1-2)Man(a1-3)[Gal(b1-4)GlcNAc(b1-3)Gal(b1-4)GlcNAc(b1-3)Gal(b1-4)GlcNAc(b1-3)Gal(b1-4)GlcNAc(b1-3)Gal(b1-4)GlcNAc(b1-2)Man(a1-6)]Man(b1-4)GlcNAc(b1-4)GlcNAc", "outline": "as §1"}, "[25]": {"target": "Gal(b1-4)GlcNAc(b1-3)Gal(b1-4)GlcNAc(b1-3)Gal(b1-4)GlcNAc(b1-3)Gal(b1-4)GlcNAc(b1-3)Gal(b1-4)GlcNAc(b1-2)Man(a1-3)[Gal(b1-4)GlcNAc(b1-3)Gal(b1-4)GlcNAc(b1-3)Gal(b1-4)GlcNAc(b1-3)Gal(b1-4)GlcNAc(b1-3)Gal(b1-4)GlcNAc(b1-2)Man(a1-6)]Man(b1-4)GlcNAc(b1-4)[Fuc(a1-6)]GlcNAc", "outline": "as §1"}}, "note": "Only a selection was taken, and the strongest signals are over-represented in it overall.", "data": [{"binder": "B1", "values": [{"measurement": "glycan array binding signal (z-score)", "setting": "[1]", "value": -0.317}, {"measurement": "glycan array binding signal (z-score)", "setting": "[2]", "value": -0.3}, {"measurement": "glycan array binding signal (z-score)", "setting": "[3]", "value": -0.322}, {"measurement": "glycan array binding signal (z-score)", "setting": "[4]", "value": 0.06}, {"measurement": "glycan array binding signal (z-score)", "setting": "[5]", "value": -0.307}, {"measurement": "glycan array binding signal (z-score)", "setting": "[6]", "value": -0.233}, {"measurement": "glycan array binding signal (z-score)", "setting": "[7]", "value": 0.9}, {"measurement": "glycan array binding signal (z-score)", "setting": "[8]", "value": -0.307}, {"measurement": "glycan array binding signal (z-score)", "setting": "[9]", "value": 0.055}, {"measurement": "glycan array binding signal (z-score)", "setting": "[10]", "value": 4.39}, {"measurement": "glycan array binding signal (z-score)", "setting": "[11]", "value": -0.288}, {"measurement": "glycan array binding signal (z-score)", "setting": "Fuc(a1-3)GlcNAc", "value": -0.32}, {"measurement": "glycan array binding signal (z-score)", "setting": "[12]", "value": -0.303}, {"measurement": "glycan array binding signal (z-score)", "setting": "[13]", "value": -0.236}, {"measurement": "glycan array binding signal (z-score)", "setting": "Gal(a1-4)Gal(b1-4)GlcNAc", "value": -0.299}, {"measurement": "glycan array binding signal (z-score)", "setting": "[14]", "value": 6}, {"measurement": "glycan array binding signal (z-score)", "setting": "[15]", "value": 4.53}, {"measurement": "glycan array binding signal (z-score)", "setting": "[16]", "value": -0.282}, {"measurement": "glycan array binding signal (z-score)", "setting": "[17]", "value": -0.315}, {"measurement": "glycan array binding signal (z-score)", "setting": "[18]", "value": 2.94}, {"measurement": "glycan array binding signal (z-score)", "setting": "[19]", "value": -0.269}, {"measurement": "glycan array binding signal (z-score)", "setting": "[20]", "value": 0.09}, {"measurement": "glycan array binding signal (z-score)", "setting": "[21]", "value": 4.71}, {"measurement": "glycan array binding signal (z-score)", "setting": "[22]", "value": 3.87}, {"measurement": "glycan array binding signal (z-score)", "setting": "[23]", "value": 9.56}, {"measurement": "glycan array binding signal (z-score)", "setting": "[24]", "value": 4.95}, {"measurement": "glycan array binding signal (z-score)", "setting": "[25]", "value": 4.2}]}]}
